Assay [1] addresses T1, Ephrin type-B receptor 1 (Homo sapiens) (UniProt P54762).
T1 sequence (whole entry): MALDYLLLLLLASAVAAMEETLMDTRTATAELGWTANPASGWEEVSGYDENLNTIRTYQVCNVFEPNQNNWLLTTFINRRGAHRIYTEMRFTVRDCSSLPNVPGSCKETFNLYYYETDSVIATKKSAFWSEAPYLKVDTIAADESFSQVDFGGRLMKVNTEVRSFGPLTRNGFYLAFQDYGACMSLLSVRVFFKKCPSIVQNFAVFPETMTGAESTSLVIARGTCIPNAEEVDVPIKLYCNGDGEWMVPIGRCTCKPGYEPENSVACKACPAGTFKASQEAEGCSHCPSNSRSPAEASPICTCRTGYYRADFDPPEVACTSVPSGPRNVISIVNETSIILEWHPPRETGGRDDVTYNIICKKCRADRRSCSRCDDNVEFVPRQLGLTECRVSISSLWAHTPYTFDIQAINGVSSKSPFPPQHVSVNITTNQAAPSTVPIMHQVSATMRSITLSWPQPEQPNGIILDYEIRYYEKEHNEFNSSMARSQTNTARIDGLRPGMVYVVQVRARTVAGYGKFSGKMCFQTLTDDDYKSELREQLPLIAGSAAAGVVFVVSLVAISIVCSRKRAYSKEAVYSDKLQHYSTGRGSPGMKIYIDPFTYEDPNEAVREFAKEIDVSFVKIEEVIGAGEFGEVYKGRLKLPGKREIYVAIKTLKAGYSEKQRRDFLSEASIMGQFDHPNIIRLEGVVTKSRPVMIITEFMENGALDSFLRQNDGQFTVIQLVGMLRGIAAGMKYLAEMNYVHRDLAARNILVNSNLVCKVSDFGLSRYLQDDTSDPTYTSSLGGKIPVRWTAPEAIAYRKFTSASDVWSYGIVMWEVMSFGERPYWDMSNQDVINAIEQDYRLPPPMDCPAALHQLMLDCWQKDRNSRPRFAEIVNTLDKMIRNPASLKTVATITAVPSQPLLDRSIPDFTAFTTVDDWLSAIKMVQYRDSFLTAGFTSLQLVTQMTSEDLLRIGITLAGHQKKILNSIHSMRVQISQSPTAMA
The note with it: at 10 µM.

In assay [2] the target is T2, Ephrin type-B receptor 2 (Homo sapiens) (UniProt P29323).
T2 sequence (whole entry): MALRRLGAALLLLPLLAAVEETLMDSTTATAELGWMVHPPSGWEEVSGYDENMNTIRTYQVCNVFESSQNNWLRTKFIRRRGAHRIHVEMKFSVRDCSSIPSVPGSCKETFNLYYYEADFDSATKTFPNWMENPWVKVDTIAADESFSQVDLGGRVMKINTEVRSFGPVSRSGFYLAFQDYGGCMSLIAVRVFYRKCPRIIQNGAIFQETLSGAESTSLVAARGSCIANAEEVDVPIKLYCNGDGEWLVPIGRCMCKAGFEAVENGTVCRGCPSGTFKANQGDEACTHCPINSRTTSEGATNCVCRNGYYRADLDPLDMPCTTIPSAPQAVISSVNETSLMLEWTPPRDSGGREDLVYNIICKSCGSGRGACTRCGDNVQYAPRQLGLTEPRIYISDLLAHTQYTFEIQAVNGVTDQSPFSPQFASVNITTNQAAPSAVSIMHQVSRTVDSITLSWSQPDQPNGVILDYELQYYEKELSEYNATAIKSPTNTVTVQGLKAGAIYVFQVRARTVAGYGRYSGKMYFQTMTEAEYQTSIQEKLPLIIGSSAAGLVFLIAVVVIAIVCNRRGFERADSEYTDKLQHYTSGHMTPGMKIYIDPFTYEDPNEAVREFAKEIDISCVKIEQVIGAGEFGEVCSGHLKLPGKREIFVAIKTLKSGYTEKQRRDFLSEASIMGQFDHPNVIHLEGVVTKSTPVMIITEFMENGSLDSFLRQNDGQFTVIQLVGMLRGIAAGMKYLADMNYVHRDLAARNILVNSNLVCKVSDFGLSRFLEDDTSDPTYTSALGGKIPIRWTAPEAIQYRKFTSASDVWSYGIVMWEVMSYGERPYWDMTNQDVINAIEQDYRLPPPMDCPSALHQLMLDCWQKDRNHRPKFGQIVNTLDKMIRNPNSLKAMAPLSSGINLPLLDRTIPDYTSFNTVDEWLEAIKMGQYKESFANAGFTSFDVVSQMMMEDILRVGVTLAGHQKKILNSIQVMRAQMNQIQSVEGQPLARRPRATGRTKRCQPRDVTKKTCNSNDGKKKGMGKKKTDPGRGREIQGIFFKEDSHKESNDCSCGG
The note with it: at 1 µM.

The target in assay [3] is T2, Ephrin type-B receptor 2 (Homo sapiens). The note with it: at 10 µM.
Assay [4] deals with T3, Ephrin type-B receptor 3 (Homo sapiens) (UniProt P54753).
T3 sequence (whole entry): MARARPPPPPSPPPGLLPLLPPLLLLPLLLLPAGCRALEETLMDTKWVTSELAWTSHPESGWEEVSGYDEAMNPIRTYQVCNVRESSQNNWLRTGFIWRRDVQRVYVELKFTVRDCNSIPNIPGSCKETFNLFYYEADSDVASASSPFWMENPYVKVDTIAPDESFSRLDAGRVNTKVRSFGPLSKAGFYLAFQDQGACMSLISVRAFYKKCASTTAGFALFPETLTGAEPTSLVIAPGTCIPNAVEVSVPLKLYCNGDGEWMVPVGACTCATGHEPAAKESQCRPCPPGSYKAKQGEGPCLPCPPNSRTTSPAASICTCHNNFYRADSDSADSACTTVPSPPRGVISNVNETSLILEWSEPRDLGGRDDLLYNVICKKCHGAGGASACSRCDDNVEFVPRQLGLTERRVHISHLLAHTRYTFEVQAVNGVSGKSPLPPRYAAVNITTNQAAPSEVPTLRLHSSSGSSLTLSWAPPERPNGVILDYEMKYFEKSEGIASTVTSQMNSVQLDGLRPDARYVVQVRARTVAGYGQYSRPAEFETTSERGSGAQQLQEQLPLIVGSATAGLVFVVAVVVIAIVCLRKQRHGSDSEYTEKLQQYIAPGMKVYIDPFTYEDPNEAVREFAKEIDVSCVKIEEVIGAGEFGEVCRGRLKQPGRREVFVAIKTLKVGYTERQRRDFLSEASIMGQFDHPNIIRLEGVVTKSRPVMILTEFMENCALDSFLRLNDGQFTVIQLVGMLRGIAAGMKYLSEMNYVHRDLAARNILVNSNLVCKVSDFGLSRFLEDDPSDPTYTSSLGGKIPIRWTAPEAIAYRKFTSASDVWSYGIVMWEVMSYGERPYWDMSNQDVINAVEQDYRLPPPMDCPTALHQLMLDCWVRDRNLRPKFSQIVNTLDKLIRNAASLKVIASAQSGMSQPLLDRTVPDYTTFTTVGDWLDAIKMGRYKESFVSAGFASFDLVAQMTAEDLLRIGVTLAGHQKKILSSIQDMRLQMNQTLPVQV
The note with it: at 1 µM.

For assay [5], the target named is T3, Ephrin type-B receptor 3 (Homo sapiens). The note with it: at 10 µM.
For assay [6], the target named is T4, Ephrin type-B receptor 4 (Homo sapiens) (UniProt P54760).
T4 sequence (whole entry): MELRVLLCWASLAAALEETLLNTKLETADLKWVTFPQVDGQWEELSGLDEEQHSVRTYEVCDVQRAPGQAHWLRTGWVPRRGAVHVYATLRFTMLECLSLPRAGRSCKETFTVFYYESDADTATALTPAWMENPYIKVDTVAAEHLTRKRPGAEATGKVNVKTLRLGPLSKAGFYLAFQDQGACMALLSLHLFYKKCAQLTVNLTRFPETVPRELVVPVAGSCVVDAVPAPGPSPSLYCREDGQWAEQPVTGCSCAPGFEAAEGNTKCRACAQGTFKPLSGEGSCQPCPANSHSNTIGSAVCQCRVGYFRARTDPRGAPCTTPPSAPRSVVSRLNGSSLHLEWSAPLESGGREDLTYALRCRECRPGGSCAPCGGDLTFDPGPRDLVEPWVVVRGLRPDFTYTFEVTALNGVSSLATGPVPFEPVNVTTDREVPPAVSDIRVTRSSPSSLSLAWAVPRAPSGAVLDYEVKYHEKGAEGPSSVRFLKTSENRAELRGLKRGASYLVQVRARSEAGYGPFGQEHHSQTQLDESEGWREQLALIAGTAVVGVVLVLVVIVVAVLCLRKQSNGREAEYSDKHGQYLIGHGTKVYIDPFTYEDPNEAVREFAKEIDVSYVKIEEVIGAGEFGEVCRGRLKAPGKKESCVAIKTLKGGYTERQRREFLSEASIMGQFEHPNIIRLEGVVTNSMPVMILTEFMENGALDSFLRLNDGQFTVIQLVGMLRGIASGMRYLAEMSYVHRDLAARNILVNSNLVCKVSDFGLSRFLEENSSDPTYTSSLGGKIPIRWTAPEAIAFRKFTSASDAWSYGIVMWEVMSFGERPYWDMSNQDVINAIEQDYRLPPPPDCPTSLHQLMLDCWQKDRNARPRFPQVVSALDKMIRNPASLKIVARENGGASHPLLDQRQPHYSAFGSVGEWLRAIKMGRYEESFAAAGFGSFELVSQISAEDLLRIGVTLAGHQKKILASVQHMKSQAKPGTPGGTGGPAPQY
The note with it: at 1 µM.

Assay [7] has as its target T4, Ephrin type-B receptor 4 (Homo sapiens). The note with it: at 10 µM.
In assay [8] the target is Receptor tyrosine-protein kinase erbB-4 (Homo sapiens) (UniProt Q15303). The note with it: at 1 µM.
Assay [9] shares this target. The note with it: at 10 µM.
The target in assay [10] is Focal adhesion kinase 1 (Homo sapiens) (UniProt Q05397). The note with it: at 1 µM.
Sequence of Focal adhesion kinase 1 (Homo sapiens) (Q05397 2-1052 limits assumed): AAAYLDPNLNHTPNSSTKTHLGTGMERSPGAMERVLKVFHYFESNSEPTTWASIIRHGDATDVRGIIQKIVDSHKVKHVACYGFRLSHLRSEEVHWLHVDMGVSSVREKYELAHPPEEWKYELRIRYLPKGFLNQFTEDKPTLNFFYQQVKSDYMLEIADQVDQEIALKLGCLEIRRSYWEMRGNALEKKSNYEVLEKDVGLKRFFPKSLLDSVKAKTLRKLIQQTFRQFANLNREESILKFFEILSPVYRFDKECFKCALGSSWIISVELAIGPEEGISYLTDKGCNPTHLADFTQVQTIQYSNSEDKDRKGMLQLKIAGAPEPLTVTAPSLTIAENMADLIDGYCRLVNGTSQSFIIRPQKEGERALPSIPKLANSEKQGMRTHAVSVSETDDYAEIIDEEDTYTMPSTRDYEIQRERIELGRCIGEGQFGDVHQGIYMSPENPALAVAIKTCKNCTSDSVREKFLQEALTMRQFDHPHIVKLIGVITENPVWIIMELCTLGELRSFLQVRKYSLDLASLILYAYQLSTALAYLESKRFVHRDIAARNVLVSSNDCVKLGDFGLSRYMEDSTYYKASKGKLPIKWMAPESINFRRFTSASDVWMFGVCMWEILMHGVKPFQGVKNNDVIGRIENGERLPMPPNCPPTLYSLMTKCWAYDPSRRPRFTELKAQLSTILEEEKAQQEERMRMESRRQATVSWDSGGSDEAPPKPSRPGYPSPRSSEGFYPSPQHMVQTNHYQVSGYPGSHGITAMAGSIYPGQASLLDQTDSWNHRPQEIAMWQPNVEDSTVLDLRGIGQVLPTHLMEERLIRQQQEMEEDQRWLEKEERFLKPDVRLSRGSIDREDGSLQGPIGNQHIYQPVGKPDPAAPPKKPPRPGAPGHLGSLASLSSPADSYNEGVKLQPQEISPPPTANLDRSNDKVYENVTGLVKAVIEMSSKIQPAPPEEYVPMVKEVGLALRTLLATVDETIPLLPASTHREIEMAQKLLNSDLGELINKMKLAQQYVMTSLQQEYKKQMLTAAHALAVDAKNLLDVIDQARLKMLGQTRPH

Sequence of Receptor tyrosine-protein kinase erbB-4 (Homo sapiens) (Q15303 whole entry): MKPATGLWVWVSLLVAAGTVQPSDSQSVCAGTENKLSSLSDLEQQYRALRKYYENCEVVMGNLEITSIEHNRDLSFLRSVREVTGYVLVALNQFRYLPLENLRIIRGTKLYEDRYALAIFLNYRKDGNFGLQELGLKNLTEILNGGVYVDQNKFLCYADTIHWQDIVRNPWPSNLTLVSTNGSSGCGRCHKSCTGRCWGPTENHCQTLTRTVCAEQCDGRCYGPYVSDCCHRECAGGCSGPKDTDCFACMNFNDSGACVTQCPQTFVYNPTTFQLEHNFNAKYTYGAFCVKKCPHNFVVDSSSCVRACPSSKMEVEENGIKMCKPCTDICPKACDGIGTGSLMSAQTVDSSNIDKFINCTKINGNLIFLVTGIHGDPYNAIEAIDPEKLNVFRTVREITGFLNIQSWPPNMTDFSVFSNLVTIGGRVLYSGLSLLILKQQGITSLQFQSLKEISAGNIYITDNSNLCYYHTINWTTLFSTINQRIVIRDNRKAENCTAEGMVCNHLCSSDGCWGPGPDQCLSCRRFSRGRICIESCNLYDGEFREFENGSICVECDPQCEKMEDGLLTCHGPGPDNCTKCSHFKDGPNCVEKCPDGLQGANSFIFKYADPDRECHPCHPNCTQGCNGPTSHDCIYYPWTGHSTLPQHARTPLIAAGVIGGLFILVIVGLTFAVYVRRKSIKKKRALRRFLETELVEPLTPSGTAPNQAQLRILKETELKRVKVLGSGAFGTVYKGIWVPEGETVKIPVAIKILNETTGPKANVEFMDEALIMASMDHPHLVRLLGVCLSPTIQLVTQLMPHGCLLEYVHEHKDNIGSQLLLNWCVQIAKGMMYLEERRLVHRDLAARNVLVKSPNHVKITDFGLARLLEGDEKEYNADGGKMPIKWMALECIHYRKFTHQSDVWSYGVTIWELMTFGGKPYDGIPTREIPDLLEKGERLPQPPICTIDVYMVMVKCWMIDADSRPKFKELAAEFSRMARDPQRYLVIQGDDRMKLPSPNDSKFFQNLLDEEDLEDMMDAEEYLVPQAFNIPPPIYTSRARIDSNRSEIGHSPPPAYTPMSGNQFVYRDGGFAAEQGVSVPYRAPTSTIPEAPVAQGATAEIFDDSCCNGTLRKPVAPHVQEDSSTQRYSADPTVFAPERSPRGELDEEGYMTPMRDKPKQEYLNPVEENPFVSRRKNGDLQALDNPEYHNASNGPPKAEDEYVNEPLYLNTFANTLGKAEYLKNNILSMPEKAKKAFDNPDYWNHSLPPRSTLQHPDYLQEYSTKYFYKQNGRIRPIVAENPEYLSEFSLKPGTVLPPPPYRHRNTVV

For `O=c1cc(-c2cccc3c2Sc2ccccc2S3)oc(N2CCOCC2)c1`, the residual activity (in general, the signal under treatment as a percentage of the control signal) was 92% in [1]; 112% in [2]; 126% in [3]; 119% (inactive) in [4]; 121% in assay [5]; 113% in [6]. Moreover, the residual activity is 118% in assay [7], 105% in [8], 92% in assay [9] and 109% in assay [10].

Source of the values: ChEMBL document CHEMBL2218924, “A broad activity screen in support of a chemogenomic map for kinase signalling research and drug discovery” (Biochem J, 2013).
